The panel holds about 79,000 compounds, 15% with a hit somewhere; the sample as a whole holds those more often. Unmarked numbers belong to inactive results. Active and inactive are the calls of the source. Rule as the data show it: active = growth inhibition above about 70%; inactive = the rest.
Key:
[1] = NCI Yeast Anticancer Drug Screen. Data for the rad52 strain (AID 147);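 also: 0% = growth of vehicle-treated control cultures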; conditions: S. cerevisiae rad52 mutant growth inhibition, active compounds read high
Summary of the method: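 The repair-mutant yeast strain was incubated with compounds, then growth was read and inhibition derived relative to vehicle.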

[2] = NCI Yeast Anticancer Drug Screen. Data for the rad50EPP+ strain (AID 151);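 also: 0% = growth of vehicle-treated control cultures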; conditions: S. cerevisiae rad50 mutant strain, active compounds read high
Summary of the method: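 Vehicle-normalised growth inhibition; rad50EPP+ yeast strain, altered in DNA damage repair, compound-treated.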

[3] = NCI Yeast Anticancer Drug Screen. Data for the rad50 strain (AID 155);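 also: 0% = growth of vehicle-only cultures of the same strain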; conditions: S. cerevisiae rad50 strain growth inhibition, active compounds read high
Summary of the method: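 Growth of the mutant yeast was measured after compound exposure and referenced to vehicle-treated cultures.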

[4] = NCI Yeast Anticancer Drug Screen. Data for the mec2-1 strain (AID 157); conditions: S. cerevisiae mec2-1 strain, active compounds read high
Summary of the method: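 Mutant yeast (mec2-1) grown with compound; growth inhibition relative to vehicle control reported.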

[5] = NCI Yeast Anticancer Drug Screen. Data for the sgs1 mgt1 strain (AID 161);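 also: 0% = growth of cultures given vehicle only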; conditions: S. cerevisiae sgs1 mgt1 strain, active compounds read high
Summary of the method: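 Yeast cells carrying a defined DNA-repair defect were exposed to test compounds. Growth inhibition was measured relative to vehicle-treated controls.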

[6] = NCI Yeast Anticancer Drug Screen. Data for the CLN2oe strain (AID 163);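 also: 0% = growth of vehicle-only control cultures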; conditions: S. cerevisiae CLN2oe strain, active compounds read high
Summary of the method: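 Compounds are applied to yeast harbouring a defined cell-cycle control change; reduced growth compared with vehicle-treated controls gives the value.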

[7] = NCI Yeast Anticancer Drug Screen. Data for the cln2 rad14 strain (AID 165);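 also: 0% = growth equal to vehicle treated cultures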; conditions: S. cerevisiae cln2 rad14 strain, active compounds read high
Summary of the method: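 Readout is yeast growth inhibition versus vehicle-treated controls, using a strain with cln2 and rad14 alterations exposed to compound.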

[8] = NCI Yeast Anticancer Drug Screen. Data for the bub3 strain (AID 167); conditions: S. cerevisiae bub3 mutant strain, active compounds read high
Summary of the method: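 Whole-cell yeast assay. The mutant strain was incubated with compounds, and growth inhibition was determined by comparison with vehicle-treated cells.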

[9] = NCI Yeast Anticancer Drug Screen. Data for the wt2 strain (AID 169);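 also: 0% = growth of vehicle-treated yeast cultures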; conditions: S. cerevisiae wt2 strain growth inhibition, active compounds read high
Summary of the method: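 Against vehicle-treated controls, the growth of yeast exposed to each compound was compared, and the inhibition was recorded.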

[10] = NCI Yeast Anticancer Drug Screen. Data for the mlh1 strain (AID 171);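 also: 0% = growth of vehicle-treated control cultures of the same strain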; conditions: S. cerevisiae mlh1 strain growth inhibition, active compounds read high
Summary of the method: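 Measured: yeast growth. Reference: vehicle-treated controls. Organism: strain with a defined alteration affecting DNA damage repair or cell cycle control, treated with compound.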

[11] = NCI Yeast Anticancer Drug Screen. Data for the sgs1 strain (AID 173);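 also: 0% = growth of vehicle-only control cultures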; conditions: S. cerevisiae sgs1 mutant, active compounds read high
Summary of the method: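 Each compound was added to cultures of the altered yeast strain. Growth was recorded, and inhibition was derived by comparison with vehicle controls.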

[12] = NCI Yeast Anticancer Drug Screen. Data for the mlh1 rad18 strain (AID 175); conditions: S. cerevisiae mlh1 rad18 strain growth inhibition, active compounds read high
Summary of the method: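 Genetically defined yeast (DNA repair-deficient) exposed to compounds; growth inhibition determined relative to vehicle.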

[13] = NCI Yeast Anticancer Drug Screen. Data for the rad18 strain (AID 177); conditions: S. cerevisiae rad18 mutant growth inhibition, active compounds read high
Summary of the method: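 Vehicle-treated cultures served as the baseline for scoring compound-induced growth inhibition in DNA-repair-mutant yeast.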

[14] = at 5.0 µM (retest, dose inferred, filed as 0.5)
[15] = at 50.0 µM (retest, dose inferred, filed as 5.0)

## O=C(Nc1ccc2c(c1)Cc1c-2ccc([N+](=O)[O-])c1F)C(F)(F)F
[1]; at 1.2 µM
  growth inhibition: 4%
[1]; at 3.7 µM
  growth inhibition: 4%
[1]; at 11.0 µM
  growth inhibition: 5%
[1]; at 33.0 µM
  growth inhibition: 5%
[1]; at 100.0 µM
  growth inhibition: 3%
[2]; at 1.2 µM
  growth inhibition: 9%
[2]; at 3.7 µM
  growth inhibition: 0%
[2]; at 11.0 µM
  growth inhibition: 6%
[2]; at 33.0 µM
  growth inhibition: 11%
[2]; at 100.0 µM
  growth inhibition: 20%
[3]; at 1.2 µM
  growth inhibition: 2%
[3]; at 3.7 µM
  growth inhibition: 4%
[3]; [14]
  growth inhibition: 2%
[3]; at 11.0 µM
  growth inhibition: 4%
[3]; at 33.0 µM
  growth inhibition: 3%
[3]; [15]
  growth inhibition: 11%
[3]; at 50.0 µM
  growth inhibition: 2.95%
[3]; at 100.0 µM
  growth inhibition: 4%
[4]; at 1.2 µM
  growth inhibition: -1%
[4]; at 3.7 µM
  growth inhibition: 0%
[4]; [14]
  growth inhibition: -17%
[4]; at 11.0 µM
  growth inhibition: -1%
[4]; at 33.0 µM
  growth inhibition: 1%
[4]; [15]
  growth inhibition: -11%
[4]; at 50.0 µM
  growth inhibition: 1.35%
[4]; at 100.0 µM
  growth inhibition: 2%
[5]; [14]
  growth inhibition: 23%
[5]; [15]
  growth inhibition: 19%
[5]; at 50.0 µM
  growth inhibition: -3.05%
[6]; at 1.2 µM
  growth inhibition: -2%
[6]; at 3.7 µM
  growth inhibition: -3%
[6]; at 11.0 µM
  growth inhibition: -4%
[6]; at 33.0 µM
  growth inhibition: -11%
[6]; at 100.0 µM
  growth inhibition: -4%
[7]; [14]
  growth inhibition: 4%
[7]; [15]
  growth inhibition: 7%
[7]; at 50.0 µM
  growth inhibition: -10.7%
[8]; at 1.2 µM
  growth inhibition: -2%
[8]; at 3.7 µM
  growth inhibition: 1%
[8]; [14]
  growth inhibition: -4%
[8]; at 11.0 µM
  growth inhibition: 1%
[8]; at 33.0 µM
  growth inhibition: 1%
[8]; [15]
  growth inhibition: 12%
[8]; at 50.0 µM
  growth inhibition: 8.35%
[8]; at 100.0 µM
  growth inhibition: -4%
[9]; at 1.2 µM
  growth inhibition: 2%
[9]; at 3.7 µM
  growth inhibition: 0%
[9]; at 11.0 µM
  growth inhibition: 2%
[9]; at 33.0 µM
  growth inhibition: 2%
[9]; at 100.0 µM
  growth inhibition: 0%
[10]; at 1.2 µM
  growth inhibition: 5%
[10]; at 3.7 µM
  growth inhibition: 3%
[10]; at 11.0 µM
  growth inhibition: 3%
[10]; at 33.0 µM
  growth inhibition: 2%
[10]; at 100.0 µM
  growth inhibition: 2%
[11]; at 1.2 µM
  growth inhibition: 1%
[11]; at 3.7 µM
  growth inhibition: 3%
[11]; at 11.0 µM
  growth inhibition: -1%
[11]; at 33.0 µM
  growth inhibition: 1%
[11]; at 100.0 µM
  growth inhibition: 3%
[12]; [14]
  growth inhibition: 62%
[12]; [15]
  growth inhibition: 79% (active)
[12]; at 50.0 µM
  growth inhibition: 18.4%
[13]; at 1.2 µM
  growth inhibition: 4%
[13]; at 3.7 µM
  growth inhibition: 0%
[13]; at 11.0 µM
  growth inhibition: -25%
[13]; at 33.0 µM
  growth inhibition: 5%
[13]; at 100.0 µM
  growth inhibition: 9%
